SMILES strings stand for the structures. This is part of a sample that, as a whole, favours compounds with a hit. Of some 79,000 tested, about 15% had one in any assay. Unmarked numbers belong to inactive results. Cut-off read from the data, not from the text of the source: active = growth inhibition above about 70%; inactive = the rest.

This test can be described thus: NCI Yeast Anticancer Drug Screen. Data for the mlh1 rad18 strain (AID 175). The conditions noted are these: S. cerevisiae mlh1 rad18 strain growth inhibition; at 50.0 µM; stronger effect = higher value. The essentials:
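Compound-treated yeast growth, normalised to vehicle controls. Strain bears defined DNA repair mutations.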
Take `CC(C)C(C(=O)O)N(C)C(=O)c1cnc2ccccc2n1` (stereo not given): the growth inhibition was -6.2%.
Next, `CC1OC(O)CC(NC(=O)C(F)(F)F)C1O` (stereo not given): -0.1%.
Next, `O=S(=O)(O)c1cccc2nsnc12`: -1.3%.
Next, `Cc1sc2nc3n(c(=O)c2c1C)N=CN(c1ccccc1)C3`: -16.7%.
In the case of `COc1ccc(C23CCC(=O)N2CCS3)cc1` (stereo not given), the growth inhibition is 2.8%.
The result for `Nc1ccc(Nc2cc(=O)[nH]c(=O)[nH]2)cc1Cl` reads -20.8%; that for `CCCCC1SCC(=O)N1c1nncs1` (stereo not given), -3.2%; that for `CC(Br)C(=O)NCC(=O)NCC(=O)O` (stereo not given), -4.75%.
Next, `CCC(C)c1cc(C(C)(C)C)cc(-n2nc3ccccc3n2)c1OS(=O)(=O)c1cccc(N)c1` (stereo not given): -22%.
The result for `COc1cccc(NC(=O)C(=O)C(C(=O)c2ccccc2F)C2OC(=O)c3ccccc32)c1` (stereo not given) reads 3.85%; that for `N#C/C(=C/C=C/c1ccccc1)c1ccc([N+](=O)[O-])cc1`, 18.9%; that for `COc1ccc(C(CC(C)(C)C)c2ccc(OC)cc2)cc1`, -11.1%.
Turning to `CC(=O)OC1COC([n+]2cccc(C(N)=O)c2)C(OC(C)=O)C1OC(C)=O` (stereo not given), the growth inhibition is -20%.
With `CCOC(=O)C(=Cc1ccc(Oc2ccccc2)cc1)C(=O)OCC`, the growth inhibition was 7%.
Take `O=C1C2=C(c3ccccc31)C(c1ccccc1Cl)N1C(=O)CCSC1=N2` (stereo not given): the growth inhibition was -3.45%.

Values taken from PubChem BioAssay (NCI).
